Measurements from PubChem BioAssay (NCATS).
Results filed as inconclusive are left out. Calls of active or inactive are those of the source. Calls follow the shape of the dose curve; as a rule, active = well fitted inhibition curve with a large enough effect; inconclusive = small, poorly fitted or top-dose-only effect; inactive = flat fitted curve, though single readings scatter.

assay: qHTS profiling for inhibitors of Plasmodium falciparum proliferation (AID 504749);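 also: 0% = DMSO vehicle and full inhibition = artemisinin control; nearly all actives have a fitted effect of over 60% in size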; settings: P. falciparum in erythrocytes, SYBR Green DNA, 72 h; at 28.7 µM (top of the series); parasite line A
Summary of the method: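 P. falciparum-infected erythrocytes (0.3% parasitemia, 2.5% hematocrit) incubated with compound 72 h at 37 C, 5% CO2. Parasite DNA detected by SYBR Green after lysis, overnight at room temperature; normalised to 0.29 uM artemisinin and DMSO.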

| Compound | activity, negative = inhibition |
| --- | --- |
| Cc1cc(C(C#N)c2ccc(Cl)cc2)c(Cl)cc1NC(=O)c1cc(I)cc(I)c1O (stereo not drawn) | 8.49% (inactive) |
| CC1=C(CC(=O)O)c2cc(F)ccc2/C1=C\c1ccc(S(C)=O)cc1 (stereo not drawn) | -3.64% (inactive) |
| Nc1ccc(S(=O)(=O)Nc2nccs2)cc1 | 1.04% (inactive) |
| [Cl][In]([Cl])[Cl] | -23.4% (inactive) |
| CCOC(=O)c1ccc(O)cc1 | 6.51% (inactive) |
| O=S(=O)(O)c1cc(I)c(O)c2ncccc12 | 12% (inactive) |
| NC1CCN(c2cccc(Cl)n2)CC1 | 13.3% (inactive) |
| Cc1ccc(C(C)C)cc2c(C)ccc1-2 | -17.3% (inactive) |
| COC(=O)C1=C(C)NC(C)=C(C(=O)OC)C1c1ccccc1[N+](=O)[O-] | -7.51% (inactive) |
| CC(CN1c2ccccc2Sc2ccccc21)N(C)C (stereo not drawn) | 8.14% (inactive) |
| CCCCOC(=O)c1ccc(O)cc1 | 8.74% (inactive) |
| CC[C@@]1(c2ccccc2)NC(=O)N(C)C1=O | -2.42% (inactive) |
| CCCCCCCCCCCCCCCC(=O)NCCO | 5.7% (inactive) |
| O=C1NS(=O)(=O)c2ccccc21 | 2.53% (inactive) |
| CN1CCN(C2Cc3ccccc3Sc3ccc(Cl)cc32)CC1 (stereo not drawn) | -18.4% (inactive) |
| CCOC(CN1CCN(CC(C)C(=O)c2ccccc2)CC1)c1ccccc1 (stereo not drawn) | 2.77% (inactive) |
| Cc1c(Cl)cccc1Nc1ccccc1C(=O)O | -2.73% (inactive) |
| CCOc1nc2cccc(C(=O)O)c2n1Cc1ccc(-c2ccccc2-c2nn[nH]n2)cc1 | -6.01% (inactive) |
